# Screening data from PubChem BioAssay.
# In the library only some 6.4% were active in any assay of this set; here they are far more common.
# RORgamma inh: inhibitors of mouse ROR gamma transcriptional activity; P51450; Drosophila S2 Gal4-RORgamma UAS-luciferase reporter, 20 h; Potency, µM (doses to about 53.6 µM), for inactives: at the top dose activity change, negative = inhibition, most hits filed as inhibitors; 310,000 compounds, 5.4% hits; AID 2551; further: nearly all actives have a fitted effect of over 60% in size
# Target sequence (P51450 whole entry, looked up, the tested form may be a part): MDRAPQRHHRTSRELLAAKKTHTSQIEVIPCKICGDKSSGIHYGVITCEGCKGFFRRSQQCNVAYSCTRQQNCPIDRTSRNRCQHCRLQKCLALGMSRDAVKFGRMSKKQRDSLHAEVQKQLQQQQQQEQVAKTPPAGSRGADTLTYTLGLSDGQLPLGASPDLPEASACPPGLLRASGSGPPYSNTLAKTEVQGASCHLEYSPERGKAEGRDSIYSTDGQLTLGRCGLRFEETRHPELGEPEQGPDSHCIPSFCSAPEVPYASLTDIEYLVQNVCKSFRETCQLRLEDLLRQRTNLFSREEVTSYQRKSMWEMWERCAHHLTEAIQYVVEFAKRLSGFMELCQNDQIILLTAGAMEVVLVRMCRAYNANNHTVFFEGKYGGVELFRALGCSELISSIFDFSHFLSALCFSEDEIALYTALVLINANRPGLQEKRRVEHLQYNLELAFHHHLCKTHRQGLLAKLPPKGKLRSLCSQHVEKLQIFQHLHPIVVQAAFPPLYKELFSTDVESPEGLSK
#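 Drosophila Schneider cells stably carrying a metallothionein-driven Gal4 DBD–ROR gamma fusion and a UAS-Photinus luciferase reporter were exposed to compound for 1 hr, then induced with copper sulfate (700 uM final) for 20 hr at ambient temperature before luminescence reading.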
# Luc counter: counter-screen: inhibitors of Kinase-Glo firefly luciferase; Potency, µM (doses to about 38.3 µM), inactives show at the top dose activity change, negative = inhibition, hits mostly inhibitors; Q27757; Kinase-Glo luciferase, ATP luminescence, 8 min; 200,000 compounds, 0.28% hits; further: nearly all actives have a fitted effect of over 60% in size
#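 Inhibition of Kinase-Glo luciferase light generation was assessed at 10 uM ATP in pH 7.2 imidazole buffer, with luminescence measured after eight minutes at ambient temperature.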
# VP16 counter: inhibits Gal4-VP16 luciferase reporter, ROR gamma counter-screen; Drosophila S2 Gal4-VP16 UAS-luciferase, luminescence, 20 h; Potency, µM (titrated, usually from 53.6 µM), for the others: at the top dose activity, negative = inhibition, hits mostly inhibitors; 310,000 compounds, 3.5% hits;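 further: Gal4-VP16 expression switched on by copper sulfate through the metallothionein promoter; nearly all actives have a fitted effect of over 50% in size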
# An asterisk follows results filed as active; ? = inconclusive; / = not tested or not shown; [ ] = remark or other dose. The call rests on the fitted dose curve; in most records, active means well fitted curve in the direction sought with a large enough effect; inconclusive means small, poorly fitted or top-dose-only effect, or another doubt; inactive means no such curve, though single readings can be large; an effect the other way counts as inactive or inconclusive. On the % scale 0 is the no-effect control and ±100 the full control effect; potency means the concentration at half of the fitted maximal effect.
SMILES,RORgamma inh,Luc counter,VP16 counter
COc1cc(SC)ccc1C(=O)Nc1ccc(Cl)cn1,7.9µM*,-23%,8.9µM*
Cc1ccc(OCc2nnc(SCc3nc4ccccc4[nH]3)n2Cc2ccco2)cc1,?,13%,?
COc1cc(C(=O)N/N=C/c2sc(=O)n(-c3ccccc3)c2Cl)cc(OC)c1OC,-20%,3%,?
Cc1ccc(/C=N/NC(=O)c2cccc(S(=O)(=O)Nc3ccccc3Cl)c2)o1,13µM*,-3%,?
Cc1cnc(CNc2ccnc(-c3cccc(C#N)c3)n2)cn1,15%,/,5%
CSc1cc(-c2ccc(Cl)cc2)c(C(=O)NN)s1,11µM*,-3%,?
CCC(/C=C/C(C)C1CCC2C3CCC4=CC(=O)CC[C@@]4(C)C3CC[C@@]12C)C(C)C (stereo partly specified),28%,2%,4%
CCCCc1c(O)nc(SCC(=O)c2ccccc2)n(-c2ccccc2)c1=O,8%,/,5%
CCOc1ccc(C(=O)Nc2nc(C)c(C(=O)OC)s2)cc1,?,/,-10%
O=C(O)c1ccc(Cl)c(S(=O)(=O)Nc2ccc(OCc3ccccc3)cc2)c1,5%,/,-11%
O=C(N/N=C1\CC(c2ccccc2)Oc2ccccc21)c1ccc(O)cc1 (stereo unspecified),-38%,/,?
O=C(NCc1ccccn1)c1ccc(OC2CCN(Cc3ccc(CO)o3)CC2)cc1,-17%,/,-5%
CCCC(=O)OCCNc1cc(Sc2nc3ccccc3[nH]2)c2nonc2c1[N+](=O)[O-],2.8µM*,-1%,3.2µM*
Cc1nc(SCC(=O)c2cccc([N+](=O)[O-])c2)n[nH]1,13µM*,2%,?
O=[N+]([O-])c1ccccc1/C=C/C=N/n1c(-c2ccccc2)n[nH]c1=S,6.3µM*,4%,1%
Cc1cccc(NC(=O)c2cnc3ccccn3c2=O)c1,2.5µM*,-15%,?
CCn1c(C)nc2cc(C(=O)N/N=C/c3ccc(O)c(O)c3O)ccc21,0%,-4%,-6%[10 µM]
S=C(NCCc1ccc(Cl)cc1)NC1CCCCC1,3.5µM*,/,5µM*
CCOCCCN(C)C1CCN(C(=O)c2oc3ccccc3c2NC(=O)COc2ccc(F)cc2)CC1,-19%,/,3%
O=C(O)/C(=C\c1ccc(Br)cc1)NC(=O)c1cccs1,-8%,/,3%
O=C(NC(Cc1ccc(F)cc1)C(=O)O)c1ccccc1 (stereo unspecified),-18%,2%,7%
Cc1cccc(C#Cc2ccccc2)n1,14µM*,13µM*,?
COc1ccc(CCC(=O)NNC(=O)c2ccc(F)cc2)cc1,-15%,/,-9%
C/C(=N/Oc1nc(C)cc(C)n1)c1ccc(Cl)cc1Cl,10µM*,1%,?
C/C(=N\NC(=O)C(O)(c1ccccc1)c1ccccc1)c1ccc(C)o1,-25%,-6%,-16%
SMILES,RORgamma inh,Luc counter,VP16 counter
COc1cc(SC)ccc1C(=O)NCCOc1ccc(C)c(C)c1,?,-3%,-6%
COc1ccc(/C=C/C(=O)NC(=S)Nc2ccccn2)cc1,?,/,-28%
CCOc1ccc(N=Nc2cc(C(C)C)ccc2O)cc1,0%,-4%,0%
Cn1c(=S)c2[nH]c(SCCN3C(=O)c4ccccc4C3=O)nc2n(C)c1=O,/,-2%[7.66 µM],/
CC(C)Oc1cccc(C(=O)NC(=S)Nc2cccnc2)c1,?,3%,-85%
Cc1nnc(NC(=O)C2COc3ccccc3O2)s1 (stereo unspecified),-26%,-1%,3%
CC(=O)N1c2ccc(Cl)cc2C2C=CCC2C1c1cccc2ccccc12 (stereo unspecified),?,-2%,22µM*
CCCC(=O)NC(=S)Nc1ccc(C(C)=O)cc1,16µM*,-3%,?
Cc1cc(=O)[nH]c(N/N=C/c2c[nH]c3ccccc23)n1,39%,/,-5%
O=C(Nc1cccc(Cl)c1)N1N=CCC1c1ccccc1 (stereo unspecified),-34%,/,-12%
O=C(CCc1ccccc1)NC(c1cccs1)c1cc(Cl)c2cccnc2c1O (stereo unspecified),0.63µM*,6%,0.79µM*
COCCN(C(=O)c1snc(C(N)=O)c1N)C(C(=O)NC1CCCCC1)c1ccc(OC)c(OC)c1 (stereo unspecified),-3%,/,-3%
COc1cc(C(c2nnnn2C2CCCC2)N2CCN(C(=O)c3ccco3)CC2)cc(OC)c1OC (stereo unspecified),-18%,/,-1%
COc1ccc(C2C(O)C(c3c[nH]c4ccccc34)=NN2C(=O)CCl)cc1 (stereo unspecified),13µM*,/,10µM*
O=C(NNC(=S)Nc1ccccc1C(F)(F)F)c1ccc(Br)o1,?,-2%,-19%
COc1ccc2nc(-c3ccccc3)[nH]c2c1,14%,?,?
COc1cc(CCN2C(=O)N[C@@H](c3ccccc3)C(C(C)=O)=C2C)cc(OC)c1OC,0%,1%,1%
COC(=O)Cc1ccc(NC(=S)N2CCN(c3cc(Cl)ccc3C)CC2)cc1,13µM*,-7%,?
O=C(c1cnccn1)N1CCC2(CCCN(Cc3nccs3)C2)CC1,4%,-4%,11%
CC(C)c1ccc(Nc2nnc(SCC(=O)Nc3ncc(S(=O)(=O)c4ccc([N+](=O)[O-])cc4)s3)s2)cc1,10µM*,2%,-4%
O=C(c1ccncc1)N1N=C2CCCCCC2C1(O)C(F)(F)F (stereo unspecified),36%,-2%,-9%
O=C(Nc1nccs1)C(F)(F)C(F)(F)C(F)(F)C(=O)Nc1nccs1,?,/,-1%
COc1ccccc1OCCSc1nc2ccccc2n1CC(O)CO (stereo unspecified),-6%,/,-23%
Cc1ccc(/C=N/NC(=O)c2c(C)nc3ccc(Br)cn23)cc1,7.1µM*,/,?
O=C1C(=O)N(Cc2ccc(Cl)c(Cl)c2)c2ccccc21,?,-2%,?
SMILES,RORgamma inh,Luc counter,VP16 counter
CC(C)(C)c1ccc(C(=O)NNC(=O)C2CCCCC2)cc1,19%,1%,0%
Cc1ccc(/C=C/C(=O)N2CCc3ccccc32)o1,-20%,-18%,?
CNC(=S)N/N=C/c1ccc(-c2ccc(C(=O)O)cc2)o1,4µM*,/,-26%
Cc1ccc(CNC(=O)C2(C)Oc3ccccc3NC2=O)cc1 (stereo unspecified),1%,1%,9%
COc1ccc(Cl)cc1NC(=O)C1CC(=O)N(C2CCCCC2)C1 (stereo unspecified),11%,/,-3%
Cc1cccc(C)c1NC(=O)CCn1cnc2ccccc2c1=O,15%,1%,-9%
O=C(CN1CCOCC1)NNc1nc(-c2ccccc2)c2cc(Br)ccc2n1,8.9µM*,-2%,-12%[10 µM]
O=C(NNc1nc(=O)c2cccnc2s1)c1ccccc1O,0.05µM*,-1%,-90%
O=c1[nH]c2ccccc2nc1Cc1ccc([N+](=O)[O-])cc1,21%,/,10%
Cc1ccc(N2C(=O)CN(Cc3ccccc3)C2=S)cc1C,9%,/,1%
COc1cccc2sc(NC(=O)c3ccc(Br)s3)nc12,-45%,1%,-22%
Fc1cccc(/C=N/Nc2ncnc3nc[nH]c23)c1,?,?,6%
CCN(CC)c1ccc2c(C)c(Cl)c(=O)oc2c1,11%,0%,3%
COc1ccc(OC2C(O)COC2/C=C/C#Cc2ccc(F)cc2F)cc1 (stereo unspecified),-33%[10 µM],/,-6%[10 µM]
CCCc1ccc2oc(C(=O)N(Cc3nccn3C)C(C)C)c(C)c2c1,11µM*,/,-3%
CC(=O)c1c(C)[nH]c(C(=O)OCC(=O)Nc2ccc(C)cc2[N+](=O)[O-])c1C,11%[10 µM],5%,?
